Data from the supplement of paper PMC8540655.
A number with no mark means an inactive call.

System: Aedes aegypti larvae
Test: larval motility relative to same well at 0 h (fraction); higher = more motile (less active compound), active = 0.4 or less
Settings: 10 µM
Method in brief: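 Relative motility is the score of a well divided by its own score at the first recording. Movies were made with INVAPP at 0, 2 and 24 h, each having 200 frames at 100 ms intervals. Larvae of Aedes aegypti, from 18–24 h hatches in pond salt solution with yeast at 25 °C, sat at about 10 per well (100 µL) in 96-well plates with compounds at 10 µM and 1% v/v DMSO. Solvent and larvicide control wells were included on every plate, and values are medians of three independent larval batches.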

| SMILES | larval motility (2 h) | larval motility (24 h) |
| --- | --- | --- |
| COc1ccc2nc(-c3ccccc3)cc(O)c2c1 | 1.08 | 0.908 |
| CCc1ccc(C2CC(C(F)(F)F)n3ncc(C(=O)NCc4ccc(OC)cc4)c3N2)cc1 (stereo unspecified) | 0.923 | 1.29 |
| C[C@H](c1cccc2ccccc12)N(C)Cc1ccccc1 | 1.02 | 1.26 |
| Cc1cccc(C)c1C(=O)Nc1nc(-c2ccccn2)cc2ccccc12 | 0.564 | 1.01 |
| CC(C)c1ccc(COc2cccc(-c3cc(S(C)=O)c(C#N)c(=O)[nH]3)c2)cc1 (stereo unspecified) | 0.682 | 0.447 |
| Cc1nc(N(C)C(=O)Cc2ccc(-c3ccccn3)cc2)sc1S(N)(=O)=O | 1.62 | 1.81 |
| Cc1ncc([N+](=O)[O-])n1CC(C)O (stereo unspecified) | 1.43 | 1.55 |
| CCc1cc(Cc2cnc(N)nc2N)cc2c1N(C)CCC2C (stereo unspecified) | 0.948 | 0.898 |
| CC1CCc2c(N3CCC(O)CC3)c(F)cc3c(=O)c(C(=O)O)cn1c23 (stereo unspecified) | 1.3 | 0.744 |
| COc1c(NC(=O)[C@H]2CC[C@@H](COc3ccc([N+](=O)[O-])cc3)CC2)c(F)cc2c(=O)c(C(=O)O)cn(C3CC3)c12 | 1.02 | 0.873 |
| CC(N)C(=O)NC(CCCCN)C(=O)NC(CCCNC(=N)N)C(=O)NC(Cc1c[nH]cn1)C(=O)NC(Cc1c[nH]cn1)C(=O)NCC(=O)NC(Cc1ccc(O)cc1)C(=O)NC(CCCCN)C(=O)NC(CCCNC(=N)N)C(=O)NC(CCCCN)C(=O)NC(Cc1ccccc1)C(=O)NC(Cc1c[nH]cn1)C(N)=O (stereo unspecified) | 0.858 | 1.19 |
| c1cnc(NCc2ccc(CNc3ncccn3)cc2)nc1 | 1.23 | 0.598 |
| O=C(NCc1ccc2c3c(cccc13)C(=O)N2)c1cccs1 | 0.944 | 0.861 |
| Fc1cccc(Cl)c1C1CC(c2ccc(Cl)cc2)Nc2nnnn21 (stereo unspecified) | 1.01 | 1.08 |
| O=C(O)c1ccc(-n2nc(-c3ccccc3O)nc2-c2ccccc2O)cc1 | 0.694 | 0.808 |
| COc1ccc(CNC(=O)C2CCN([C@H](C)c3cccc4ccccc34)CC2)cc1 | 0.771 | 0.922 |
| C[C@@H](NC(=O)c1ccccc1-c1ccccc1)B(O)O | 0.616 | 0.615 |
| CN(O)C(=O)c1cc2c(CN3CCC[C@H]3C(N)=O)cn(Cc3ccc(F)cc3)c2cn1 | 0.668 | 1.08 |
| CCc1ccccc1OCCN1CCCCCC1 | 1.18 | 1.21 |
| O=C(N[C@H](Cc1cccc2ccccc12)C(=O)NCCc1c[nH]cn1)C1Cc2ccccc2C1 | 0.819 | 0.952 |
| C(=C\c1nc2ccccc2[nH]1)/c1ccc2c(c1)OCO2 | 0.765 | 1.01 |
| COc1nc2ccc(Br)cc2cc1[C@@H](c1ccccc1)[C@@](O)(CCN(C)C)c1cccc2ccccc12 | 0.838 | 0.679 |
| O=C(NNC(=S)Nc1ccc(Cl)cc1)c1ccncc1 | 0.695 | 0.45 |
| Nc1nc(-c2ccccc2)nc2[nH]nc(Nc3ccc(C(F)(F)F)cc3)c12 | 0.791 | 0.591 |
| CO/N=C(\C(=O)N[C@@H]1C(=O)N2C(C(=O)OCOC(=O)C(C)(C)C)=C(/C=C\c3scnc3C)CS[C@H]12)c1csc(N)n1 | 1.51 | 1.18 |
| Nc1nc(O)c(Br)c(-c2ccccc2)n1 | 0.633 | 0.648 |
| N=C(N)NCCCCC(=O)Nc1cc(C(F)(F)F)cc(NC(=O)c2cc(C(=O)Nc3cc(C(F)(F)F)cc(NC(=O)CCCCNC(=N)N)c3O[C@@H]3CCNC3)ncn2)c1O[C@@H]1CCNC1 | 0.425 | 0.764 |
| COc1ccc(NS(=O)(=O)c2ccc(Cl)s2)cn1 | 0.931 | 1.43 |
